Measurements from PubChem BioAssay (NCATS).
Inconclusive results are not listed. Entries that show only a call come without a potency. The source made the active and inactive calls. The call rests on the fitted dose curve; in most records, active means well fitted cell-killing curve with a large enough effect; inconclusive means small, poorly fitted or top-dose-only effect, or effect the other way; inactive means flat fitted curve, though single readings scatter.

Tested on: HeLa
Experiment: Primary qHTS to identify gynecologic anti-cancer compounds using libraries of approved drugs and bioactive compounds (AID 1345084); further: nearly all actives have a fitted effect of over 55% in size
Conditions: Gynecologic cancer cell panel viability, ATPlite luminescence, 48 h; series mostly up to 57.5 µM
Summary of the method: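 Cell viability after 48 h drug treatment, ATPlite luminescence readout; five doses.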
Potency means the concentration at half of the fitted maximal effect.

Row | SMILES | Potency | activity change, negative = cytotoxicity
1 | O=[N+]([O-])c1ccc(-[n+]2nc(-c3ccccc3)nn2-c2ccc(I)cc2)cc1 | inactive | –
2 | COc1ccccc1NC(=O)Nc1ccc2ccccc2c1 | inactive | –
3 | C=C(C)C(=O)OC1[C@@H]2C(=C)C(=O)O[C@@H]2C[C@@H](C)[C@@H]2C=CC(=O)[C@@]12C (stereo not given in full) | inactive | –
4 | CCC(C)n1cc(C)c2c(C(=O)NCc3c(C)cc(C)[nH]c3=O)cc(-c3ccc(N4CCNCC4)nc3)cc21 (stereo not given) | inactive | –
5 | CC(C)[C@@H](C)/C=C/[C@@H](C)[C@H]1CC[C@H]2C3=CC=C4C[C@@H](O)CC[C@]4(C)C3=CC[C@]12C | inactive | –
6 | Cn1c(NC[C@@H](N)Cc2ccccc2)nc(-c2ccncc2)c(-c2ccc3ccccc3c2)c1=O | inactive | –
7 | CC1(C)CC[C@]2(C(=O)OC3OC(CO)C(O)C(O)C3O)CC[C@]3(C)C(=CCC4[C@@]5(C)CC[C@H](OC6OC(C(=O)O)C(O)C(O)C6O)C(CO)(CO)C5CC[C@]43C)[C@@H]2C1 (stereo not given in full) | – | -15.8% [at 11.6 µM] (inactive)
8 | CCOC(=O)c1cnn(-c2ccc(NC(=O)C(Cl)=C(Cl)Cl)cc2)c1C(F)(F)F | inactive | –
9 | COc1ccc(C(=O)N(CCC(C)C)Cc2nc(C)c(C)n2Cc2ccccc2C)c(OC)c1 | inactive | –
10 | O=C(Nc1ccc(F)cc1)N1CCc2ccccc2C1c1ccc(C(F)(F)F)cc1 (stereo not given) | inactive | –
11 | Cc1ccc(C(=O)N2CCN(c3ccc([N+](=O)[O-])cc3)CC2)cc1Cl | inactive | –
12 | CN(C)C(=O)c1cc2cnc(Nc3ccc(N4CCNCC4)cn3)nc2n1C1CCCC1 | inactive | –
13 | C=C1/C(=C/C=C2\CCC[C@]3(C)[C@@H]([C@H](C)/C=C/C(=O)C4CC4)CC[C@@H]23)C[C@@H](O)C[C@@H]1O | inactive | –
14 | CC(C)(C)c1ccc(-c2nc3ccccc3[nH]2)cc1 | 2.24 µM (active) | –
15 | COc1cc(O)c(C(=O)CCc2ccc(O)cc2)c(O[C@@H]2O[C@H](CO)[C@@H](O)[C@H](O)[C@H]2O)c1 | inactive | –
16 | CCN1CCN(Cc2ccc(-c3cc4c(NC(C)c5ccccc5)ncnc4[nH]3)cc2)CC1 (stereo not given) | inactive | –
17 | CN1CCN(C(=O)c2ccc(Nc3nccc(-c4cccs4)n3)cc2Cl)CC1 | inactive | –
18 | Cc1ccc2c(Nc3ccc(Cl)cc3)nccc2c1Nc1ncccc1-c1ncnc2nc[nH]c12 | inactive | –
19 | COc1ccccc1-c1cc(Nc2cccc(CS(N)(=O)=O)c2)ncn1 | 22.4 µM (active) | –
20 | Cc1ccc(C2(COC(=O)C(C)C)CO2)c(OC(=O)C(C)C)c1 (stereo not given) | inactive | –
21 | CC1(C)CC23[C@@H]4CC(=O)[C@@H]2COC(=O)[C@@H]3CC[C@H]41 | inactive | –
22 | COc1cc2ncnc(Oc3cccc(NC(=O)Nc4cc(C(C)(C)C(F)(F)F)on4)c3)c2cc1OC | inactive | –
23 | O=C(NNc1ccccc1)c1ccncc1 | inactive | –
24 | CN(CCCNC(=O)c1ccc2nc3c(c(Cl)c2c1)CCCC3)Cc1ccccc1 | inactive | –
25 | CCN(CCCOc1ccc2c(Nc3cc(CC(=O)Nc4cccc(F)c4)[nH]n3)ncnc2c1)CCOP(=O)(O)O | inactive | –
26 | OCC(Cc1ccccc1)Nc1nc(Oc2ccc3c(c2)CCC3)nc2c1ncn2Cc1ccc(-c2ccccc2)cc1 (stereo not given) | inactive | –
27 | O=C(NC(NC(=S)Nc1ccc(F)c([N+](=O)[O-])c1)C(Cl)(Cl)Cl)C(c1ccccc1)c1ccccc1 (stereo not given) | inactive | –
28 | CC1CCC2C(=CCC(O)C2(C)C)C1(C)Cc1c(O)cc(CO)c(C=O)c1O (stereo not given) | inactive | –
29 | CCCCn1c(-c2ccccc2)nc(-c2ccccc2)c1CN(Cc1ccc2c(c1)OCO2)Cc1ccc2c(c1)OCO2 | inactive | –
30 | O=C(NCc1ccc(Oc2ccccc2)cc1)c1nc(-c2cc(Br)c(O)c(Br)c2)no1 | inactive | –
